The nature of experiment [1]: qHTS assay for small molecule agonists of the p53 signaling pathway (AID 651631; calls by dose curve; note: nearly all actives have a fitted effect of over 15% in size; note: potency is the fitted concentration of half-maximal effect). Summed up:
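Read-out is beta-lactamase FRET fluorescence measured 2 h after substrate addition at room temperature, in HCT-116 cells with a p53 response element-driven reporter exposed to compounds for 16 h at 37 °C.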

Experiment [2] in a line: qHTS assay for small molecules that induce genotoxicity in human embryonic kidney cells expressing luciferase-tagged ATAD5 (AID 651632). Note: nearly all actives have a fitted effect of over 15% in size. Note: potency is the fitted concentration of half-maximal effect. The method, boiled down: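 Genotoxicity read-out via ATAD5-luciferase: HEK293T cells, 16 hr compound incubation at 37C, Amplite detection.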
In general terms: Quantitative high-throughput screening tests each substance at several concentrations.

Experiment [3] is described as follows: qHTS assay for small molecule agonists of the p53 signaling pathway - cell viability (AID 651633; calls by dose curve; note: nearly all actives have a fitted effect of over 30% in size; note: potency is the fitted concentration of half-maximal effect). Summed up:
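Viability counter-read: CellTiter-Glo luminescence (30 min, room temperature) in the same p53RE-bla plates. These plates had been exposed to compounds for 16 h at 37 C.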

The nature of experiment [4]: qHTS assay for small molecules that induce genotoxicity in human embryonic kidney cells expressing luciferase-tagged ATAD5 - cell viability (AID 651634; calls by dose curve; note: nearly all actives have a fitted effect of over 25% in size; note: potency is the fitted concentration of half-maximal effect). The method, boiled down:
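Live-cell protease activity (CellTiter-Fluor, fluorescence) indicates viability. HEK293T cells with luciferase-tagged ATAD5; 15.5 hr compound treatment at 37C.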

Experiment [5] can be described thus: qHTS assay for small molecule disruptors of the mitochondrial membrane potential - cell viability (AID 720634; calls by dose curve; note: nearly all actives have a fitted effect of over 20% in size; note: potency is the fitted concentration of half-maximal effect). Summed up:
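Human hepatoma HepG2 cells were treated for 1 hr with test chemicals, then given m-MPI dye and CellTiter-Glo. Cell viability reflects luminescence proportional to cellular ATP.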

Experiment [6] is described as follows: qHTS assay for small molecule disruptors of the mitochondrial membrane potential (AID 720635). Note: potency is the fitted concentration of half-maximal effect. Summed up: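 Mitochondrial membrane potential tracked with Mito-MPS dye, red aggregates (ex 540/em 590 nm) against green monomers (ex 490/em 535 nm). Compound treatment 1 hr at 37C, dye 30 min in HepG2.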
A short description of experiment [7]: qHTS assay to test for compound auto fluorescence at 590 nm (red) in HepG2 cells (AID 720674). Summed up:
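1 hr compound incubation on HepG2 cells, 37 C, 5% CO2; plate read ex 540 nm / em 590 nm; intensities reported as Rose Bengal sodium equivalents.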

Experiment [8] in a line: qHTS assay to test for compound auto fluorescence at 460 nm (blue) in HEK293 cells (AID 720678). The method, boiled down:
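HEK293 cells (2,000 per well, medium with 10% dialyzed FBS) attached for 4-5 hr at 37C, then received compound and stood overnight at 37C, 5% CO2. Blue fluorescence was read at Ex/Em 405/460 nm and expressed relative to triamterene.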

Experiment [9] in a line: qHTS assay to test for compound auto fluorescence at 590 nm (red) in HEK293 cells (AID 720679). Summed up:
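HEK293 cells (2,000/well, medium with 10% dialyzed FBS) attached for 4-5 hr at 37C, received 23 nL compound and were incubated overnight at 37C, 5% CO2. Red fluorescence was then read at 540/590nm Ex/Em, referenced to Rose Bengal sodium.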

The nature of experiment [10]: qHTS assay to test for compound auto fluorescence at 535 nm (green) in HepG2 cells (AID 720675).

Values joined by “and” are separate entries in the source; they are usually repeats but may differ in a detail not shown here. Identical values can stand only once. Records with an inconclusive call do not appear. Some structures have more than one record in an assay (separate samples or runs), and their calls can disagree. Active and inactive are the calls of the source. Unless noted, calls come from the whole dose curve; as a rule, active = well fitted curve in the direction sought with a large enough effect in the repeat runs; inconclusive = weak or mixed curves; inactive = no such curve, though single readings can be large; an effect the other way counts as inactive or inconclusive.

Regarding `ClCc1ccccn1`, the Potency result in [1], in [2], in [3], in experiment [4], in experiment [5] and in [6] was “inactive” in each case. The Potency result in experiment [8] is “inactive”. Also, the call in experiment [7] and in [9] was inactive.
Take `CNC(=S)S`: the Potency result in [1], in experiment [2], in experiment [3], in experiment [4], in [5] and in experiment [6] was “inactive” each time. In experiment [8], the Potency entry is “inactive”. Besides, the compound was classed as inactive in [7] and in experiment [9].
For the compound `CCCCC(C#N)(Cn1cncn1)c1ccc(Cl)cc1` (stereo not given), the Potency entry in experiment [1], in experiment [2], in experiment [3], in experiment [4], in experiment [5] and in experiment [8] was “inactive” each time. In addition, the result in [7], in experiment [10] and in [9] was inactive.
For the compound `Clc1cccc(C(Cl)(Cl)Cl)n1`, the Potency entry in experiment [1], in [2], in experiment [3], in experiment [4], in [5] and in experiment [8] was “inactive” each time. The outcome in [7], in [10] and in [9] was inactive.
With `C[C@]12CCC(=O)C=C1CC[C@@H]1[C@@H]2CC[C@@]2(C)[C@H]1CC[C@]2(C)O`, the Potency is 21.7 µM (active) in experiment [1]; “inactive and 54.5 µM (active)” in experiment [3]. Besides, the Potency entry in experiment [2], in experiment [4], in experiment [5], in [6] and in experiment [8] was “inactive” throughout. Besides, the outcome in [7] and in [9] was inactive.
As to `CC(C)(C#N)N=NC(C)(C)C#N`, the Potency result in [1], in experiment [2], in [3], in experiment [4], in experiment [5] and in experiment [6] was “inactive” in each case. The Potency entry in [8] was “inactive”. In addition, the result in experiment [7], in [10] and in [9] was inactive.
With `NC(=O)CN1CCCC1=O`, the Potency result in experiment [1], in [2], in [3], in [4], in experiment [5] and in experiment [6] was “inactive” in each case. Moreover, the Potency entry in experiment [8] was “inactive”. In addition, the call in [7], in [10] and in [9] was inactive.
For the compound `N#CC(c1ccccc1)c1ccccc1`, the Potency result in experiment [1], in experiment [2], in experiment [3], in [4], in experiment [5] and in experiment [8] was “inactive” each time. Moreover, in experiment [6], the Potency is 7.69 µM (active). Also, the result in experiment [7], in experiment [10] and in experiment [9] was inactive.
As for `Nc1ccc2ccccc2c1`, the Potency entry in [1], in experiment [2], in [3], in experiment [4], in [5] and in [6] was “inactive” throughout. Also, in [8], the Potency result is “inactive”. For the same compound, the compound was called inactive in [7] and in [9].
Regarding `CCCCOCCOC(C)=O`, the Potency entry in experiment [1], in [2], in experiment [3], in experiment [4], in [5] and in [8] was “inactive” in each case. Moreover, the Potency in experiment [6] was 53 µM (active). Further, the outcome in experiment [7] and in experiment [9] was inactive.
On to `CCOS(=O)(=O)OCC`, for which the Potency result in experiment [1], in experiment [2], in experiment [3], in experiment [4], in [5] and in experiment [6] was “inactive” throughout. For the same compound, in [8], the Potency entry is “inactive”. For the same compound, the compound was called inactive in experiment [7] and in experiment [9].
On to `O=[N+]([O-])c1ccc(Cl)c([N+](=O)[O-])c1`, for which the Potency is 55.3 µM (active) and 12.2 µM (active) in experiment [1]; 24.7 µM (active) in experiment [2]; 22 µM (active) and 54.5 µM (active) in [3]; 55.3 µM (active) and 68.6 µM (active) in experiment [4]; 22 µM (active) and 21.7 µM (active) in experiment [5]; 8.77 µM (active) and 8.63 µM (active) in experiment [6]. The result in experiment [7] and in [9] was inactive. For the same compound, in experiment [8], the Potency result is “inactive”.
As to `Cc1ccc(N=CN(C)C=Nc2ccc(C)cc2C)c(C)c1`, the Potency entry in experiment [1], in [2], in experiment [4], in [5], in experiment [6] and in experiment [8] was “inactive” each time. The Potency entry in experiment [3] was “inactive and 54.7 µM (active)”. Also, the compound was called inactive in experiment [7], in experiment [10] and in experiment [9].
Consider `CCOP(=S)(OCC)OP(=S)(OCC)OCC`, for which the Potency entry in experiment [1], in [3], in [4], in [5] and in [8] was “inactive” each time. Further, the call in experiment [7], in experiment [10] and in [9] was inactive.
For the compound `CC1=C(C(=O)Nc2ccccc2)SCCO1`, the Potency result in experiment [1], in experiment [3], in [4], in experiment [5] and in experiment [8] was “inactive” each time. Also, the result in experiment [7], in experiment [10] and in experiment [9] was inactive.
In the case of `ClC(Cl)=C(Cl)C(Cl)=C(Cl)Cl`, the Potency entry in experiment [2], in [3], in experiment [4], in experiment [5], in experiment [6] and in experiment [8] was “inactive” each time. Besides, the compound was called inactive in experiment [7], in experiment [10] and in experiment [9].
For the compound `C[N+](C)(C)CC(=O)[O-]`, the Potency entry in experiment [2], in experiment [3], in experiment [4], in experiment [5], in experiment [6] and in experiment [8] was “inactive” throughout. Further, the outcome in experiment [7], in [10] and in experiment [9] was inactive.
Turning to `CCOP(=S)(OCC)SCSC(C)(C)C`, the Potency entry in experiment [1], in [3], in [4], in [5] and in [8] was “inactive” each time. Also, the compound was called inactive in experiment [7], in [10] and in experiment [9].
With `COP(=S)(OC)Oc1ccc(S(=O)(=O)N(C)C)cc1`, the Potency entry in experiment [1], in [3], in experiment [4], in [5] and in experiment [8] was “inactive” each time. For the same compound, the call in experiment [7], in experiment [10] and in experiment [9] was inactive.
For `O=[N+]([O-])/N=C1\NCCN1Cc1ccc(Cl)nc1`, the Potency entry in experiment [2], in experiment [3], in [4], in experiment [5], in [6] and in experiment [8] was “inactive” throughout. For the same compound, the compound was called inactive in experiment [7], in experiment [10] and in experiment [9].
On to `CCCCOC(=O)COC(=O)c1ccccc1C(=O)OCCCC`, for which the Potency result in [1], in experiment [3], in [4], in experiment [5], in experiment [6] and in experiment [8] was “inactive” in each case. The compound was called inactive in [7], in experiment [10] and in experiment [9].
As to `COP(=S)(OC)Oc1ccc(Sc2ccc(OP(=S)(OC)OC)cc2)cc1`, the Potency entry in [2], in experiment [3], in experiment [4] and in experiment [8] was “inactive” throughout. The Potency in [5] was 61.1 µM (active); in experiment [6], 24.8 µM (active) and 30.6 µM (active). Besides, the outcome in experiment [7], in [10] and in experiment [9] was inactive.
For the compound `COC(=O)Nc1nc2ccccc2[nH]1`, the Potency in [1] is 7.7 µM (active) and 13.7 µM (active). Besides, the Potency entry in experiment [3], in experiment [4], in experiment [5] and in experiment [8] was “inactive” throughout. For the same compound, the outcome in experiment [7], in [10] and in experiment [9] was inactive.
Take `N#Cc1c(Cl)c(Cl)c(Cl)c(C#N)c1Cl`: the Potency in experiment [1] is 21.3 µM (active) and 30.6 µM (active); in experiment [3], 6.73 µM (active) and 9.69 µM (active); in experiment [4], 30 µM (active) and 8.63 µM (active); in [5], 19 µM (active) and 21.7 µM (active); in [6], 3.37 µM (active) and 27.3 µM (active). Besides, the compound was called inactive in experiment [7], in experiment [10] and in experiment [9]. The Potency entry in experiment [8] is “inactive”.
